High-throughput results (PubChem)
Compounds with a hit are over-represented: about 3.4% of the library has one in this group of screens.
LMP1 NFkB inh: Epstein-Barr LMP1 NF-kappaB reporter inhibition; LMP1-induced NF-kappaB luciferase reporter cells, luminescence; inhibition, % at 12.5 µM; actives 0.69% (n = 350,000); in the data active = inhibition above about 41%;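 also: 0% = neutral control wells and 100% = reference inhibitor control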
HIF-2a block: inhibitors of HIF-2a; 786-0 RCC cells HIF-2a reporter, luciferase luminescence, overnight; inhibition, % at 18.8 µM; actives 0.72% (n = 360,000); AID 624352;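 active = inhibition of the luminescence signal of 40% or more relative to plate controls, in a single-dose primary screen at 18.75 µM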
MITF TRPM1 inh: inhibitors of MITF-driven TRPM1 promoter in melanoma cells | inhibition, % at 12.5 µM | SK-MEL-5 TRPM1 promoter luciferase, 24 h | AID 488899 | actives 0.83% (n = 330,000);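 active = mean inhibition across replicates of 60% or more, whatever share of single replicates reaches that level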
TROY NFkB inh: TROY signaling inhibition. Q293 LMP1-TROYcd NF-kB luciferase reporter, 4 h. actives 0.98% (n = 360,000). inhibition, % at 10 µM;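 active = compounds whose plate-normalised and pattern-corrected inhibition of the luciferase reporter signal at the single screening dose is 50% or more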
Shn3 3UTR inh: Schnurri-3 reporter inhibition in Clone20 osteoblasts; actives 0.52% (n = 360,000); inhibition, % at 12.5 µM; AID 588674; Clone20 osteoblast Shn3 3'UTR firefly luciferase, 24 h;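 active = mean inhibition of at least 75% with every replicate also reaching 75%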;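 also: 0% = median of neutral control wells and 100% = pilot-screen positive control compound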
TWEAK-Fn14 inh: TWEAK-Fn14 signaling inhibition; inhibition, % at 10 µM; TWEAK-stimulated Fn14 reporter cells, luciferase luminescence, 8 h; actives 2% (n = 360,000); AID 1159606; in the data active = inhibition above about 50%
Starred values were filed as active, the others as inactive; ? = inconclusive; . = not tested or not shown.

SMILES	LMP1 NFkB inh	HIF-2a block	MITF TRPM1 inh	TROY NFkB inh	Shn3 3UTR inh	TWEAK-Fn14 inh
COc1ccc(NC(=O)N(C)C[C@@H]2OCc3cnnn3CCCC(=O)N([C@@H](C)CO)C[C@H]2C)cc1	-11.9	3.8	.	-3.2	-9.1	5.7
CNC(=O)c1nnsc1S(=O)c1ccc(Cl)cc1 (stereo not drawn)	7.8	-18.3	?	60.1*	97.0*	63.5*
CCOc1ccc(N2CC(C(=O)Nc3ccc4c(c3)OCCO4)CC2=O)cc1 (stereo not drawn)	7.3	14.6	3.1	60.7*	21.1	77.8*
C=CCC[C@H](Cc1ccc(F)cc1)C(=O)OC[C@H](Cc1c[nH]c2ccccc12)NC(=O)[C@@H](CC=C)CC(=O)N[C@H](CO)Cc1ccccc1	4.3	-0.1	10.8	44.6	91.5*	49.7
Cc1oc(=O)c(NC(=O)c2ccc(Cl)cc2)cc1C(=O)c1ccccc1	-3.6	-34.9	-4.4	-19.3	94.4*	-9.9
CN(C)CCCN(C(=O)c1ccc(S(=O)(=O)N(C)Cc2ccccc2)cc1)c1nc2cc3c(cc2s1)OCO3	-4.0	5.0	85.1*	18.8	-24.2	-8.4
CN(C)c1ccc(CC(=O)N2CCCC(c3cc(C(=O)Nc4ccc(C(C)(C)C)cc4)no3)C2)cc1 (stereo not drawn)	.	-3.5	.	38.4	73.3	79.2*
O=C(/C=C/c1ccccc1)NC(NC(=S)Nc1ccc(Cl)cc1Cl)C(Cl)(Cl)Cl (stereo not drawn)	1.5	-7.4	8.2	27.9	43.2	64.5*
CCC(C)N1C(=O)CCC1C(=O)N1CCN(c2ccc(F)cc2)CC1 (stereo not drawn)	63.9*	0.1	-0.3	-17.1	-2.5	-4.2
O=C(NN=Cc1cc(Br)c(O)c(Br)c1)c1ccccc1NS(=O)(=O)c1cccs1	13.5	4.0	-3.9	-15.6	56.5	28.7
CN(C)c1ccc(N=Cc2ccco2)cc1	1.3	-132.6	-0.3	32.0	24.4	50.5*
Cc1ccnc(SC2CC(=O)N(c3ccc(F)cc3)C2=O)n1 (stereo not drawn)	2.4	15.4	-10.1	2.9	3.7	-1.5
O=c1c2cccc3c2c(nn1CN1CCOCC1)-c1ccccc1-3	10.1	-7.7	26.3	18.4	-21.9	-43.5
COc1ccc(Cl)cc1C(=O)CSc1nnnn1C1CCCC1	7.7	-137.1	-5.7	-29.8	3.0	-34.7
CN1C2=CC=CC=CC2=[N+](C)C12C([N+](=O)[O-])=CC(=[N+]([O-])[O-])C=C2[N+](=O)[O-] (stereo not drawn)	-50.0	0.3	69.9*	-20.4	3.5	60.8*
CCOC(=O)/C(=C/c1cn(C)c2ccccc12)NC(=O)c1ccccc1	-8.8	-26.7	-10.8	1.0	14.3	9.0
Cc1ccc(-n2c(SCC(=O)N3CCCCC3)nc(O)c(Cc3ccccc3)c2=O)cc1	3.1	2.8	3.9	8.8	-11.2	-4.5
Cc1ccc2nc(-c3ccc(C#N)cc3)c(Cc3cccc(Cl)c3)n2c1	.	-122.2	.	-29.8	-11.2	-32.0
C=CCn1c(SCc2csc(C)n2)nc2sc3c(c2c1=O)CCCC3	44.1*	21.7	3.9	21.6	42.9	10.2
NC(=O)c1cccc(-c2csc(C(O)c3ccccc3)n2)c1 (stereo not drawn)	.	-73.7	.	-34.0	-28.2	1.1
COc1cccc(NC(=O)CSc2nc3c(sc4ccccc43)c(=O)n2CCN(C)C)c1	0.9	-5.0	-11.4	-2.2	-17.0	-6.7
CCOc1cccc(/C=N/NC(=O)c2cc(-c3cccn3C)n[nH]2)c1O	16.0	-37.8	44.4	1.1	87.7*	-39.1
CNC(=O)c1ccsc1NC(=O)c1ccc(S(=O)(=O)N2CCCc3ccccc32)cc1	-1.5	20.8	.	48.3	54.9	76.2*
COC(=O)c1ccc(Cl)c(NC(=O)CN(c2ccccc2)S(=O)(=O)c2ccc(OC)cc2)c1	-0.1	21.1	22.6	8.3	-21.4	60.4*
O=c1c(Cl)c(Cl)cnn1Cc1ccc(F)cc1	-9.0	14.1	81.1*	1.9	-2.8	80.5*
Nc1ncnc(NCc2ccc(F)cc2)c1[N+](=O)[O-]	23.3	8.0	0.7	13.7	5.0	59.6*
O=S(=O)(Nc1nc2ccccc2nc1N1CCc2ccccc2C1)c1ccc(Br)cc1	-14.1	-6.2	-28.2	13.5	-45.9	78.1*
CCOC(=O)c1ccc(Nc2nc(C)cc(C)n2)cc1	-3.7	-49.5	-45.8	-54.3	-51.9	7.7
CCN(CC)S(=O)(=O)c1cccc(NC(=O)COC(=O)c2cccs2)c1	-6.6	14.0	4.9	15.1	1.2	6.3
